# KCNH2 WT inh: qHTS for Inhibitors of KCHN2 3.1: Wildtype qHTS | activity change, % at 1.84 µM | Voltage-gated inwardly rectifying potassium channel KCNH2 (Homo sapiens), Q12809 | actives 0.37% (n = 340,000) | AID 720551, 2013 | U2OS, BacMam KCNH2, thallium flux FluxOr; active compounds read low;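 active = maximum activity change below -70%; inconclusive = maximum activity change between -70% and -50%; inactive = maximum activity change above -50%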; note: % is set by controls: 0 for no effect and ±100 for the full control effect
#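 U2OS cells transduced with wild-type KCNH2 virus are loaded with FluxOr dye for 45 min, and thallium flux is measured in kinetic reads before and after stimulation buffer. Rate constants are normalized to DMSO controls.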
# Mm-Cpn inhibitor: Inhibitors of TCP-1 ring complex (TRiC) of Methanococcus maripaludis (MmCpn): qHTS | purified Mm-Cpn ATPase, ADP Transcreener TR-FRET | AID 504842, 2011 | actives 0.031% (n = 330,000) | Potency, µM (titrated, usually from 76.9 µM), inactives show at the highest dose activity, negative = inhibition, actives largely listed as inhibitors; note: potency is the fitted concentration of half-maximal effect; % is set by controls: 0 for no effect and ±100 for the full control effect; nearly all actives have a fitted effect of over 80% in size
#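 25 nM Mm-CPN + cpd, 10 min 37°C; + 10 uM ATP, 30 min 37°C; buffer 30 mM Tris pH 7.4, 100 mM KCl, 5 mM MgCl2, 1 mM DTT; Transcreener ADP HTRF detection 30 min RT.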
# uPA surface inh: qHTS for Inhibitors of Cell Surface uPA Generation. Potency, µM (highest dose often 38.3 µM), inactives show top-dose activity change, negative = inhibition, most hits filed as inhibitors. cell surface uPA generation assay, qHTS. actives 0.31% (n = 330,000); active = well fitted inhibition curve with a large enough effect; inconclusive = small, poorly fitted or top-dose-only effect; inactive = no such curve, though single readings can be large or run the other way; tested in mouse RAW 264.7 cells; note: potency is the fitted concentration of half-maximal effect; % is set by controls: 0 for no effect and ±100 for the full control effect; nearly all actives have a fitted effect of over 55% in size
# S-ASM inh: Inhibitors of Secretory Acid Sphingomyelinase (S-ASM): qHTS; Sphingomyelin phosphodiesterase (Homo sapiens), P17405; placental ASM, HMU-PC fluorogenic substrate, 60 min; Potency, µM (titrated, usually from 57.5 µM), without a hit: at the top dose activity change, negative = inhibition, actives largely listed as inhibitors; actives 0.006% (n = 340,000); AID 504937, 2011; note: potency is the fitted concentration of half-maximal effect
# Target sequence (P17405 47-631 limits assumed): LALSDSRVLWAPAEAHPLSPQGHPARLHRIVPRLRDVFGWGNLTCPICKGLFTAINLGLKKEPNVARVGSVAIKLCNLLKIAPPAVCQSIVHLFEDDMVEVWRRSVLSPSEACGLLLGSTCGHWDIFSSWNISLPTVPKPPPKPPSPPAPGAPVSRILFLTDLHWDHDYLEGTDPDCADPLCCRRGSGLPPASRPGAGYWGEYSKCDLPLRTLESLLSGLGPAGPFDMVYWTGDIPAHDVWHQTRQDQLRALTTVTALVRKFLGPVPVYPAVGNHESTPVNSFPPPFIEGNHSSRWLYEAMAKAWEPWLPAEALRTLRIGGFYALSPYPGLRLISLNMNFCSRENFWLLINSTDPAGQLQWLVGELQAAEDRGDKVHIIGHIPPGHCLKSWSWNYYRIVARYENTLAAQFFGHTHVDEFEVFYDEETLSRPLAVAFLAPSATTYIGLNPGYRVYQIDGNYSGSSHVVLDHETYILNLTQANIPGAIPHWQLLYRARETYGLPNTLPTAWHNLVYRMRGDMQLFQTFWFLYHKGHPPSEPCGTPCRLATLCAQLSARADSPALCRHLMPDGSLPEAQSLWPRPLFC
#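 qHTS format. ASM enzyme prepared from human placenta hydrolyses the fluorogenic substrate HMU-PC0 (9 uM final) over 60 min at 37 °C after a 10 min compound preincubation.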
# KCNH2 3.1 block: qHTS for Inhibitors of KCHN2 3.1: Mutant qHTS | U2OS KCNH2 3.1, thallium flux FluxOr; active compounds read low | activity change, % (tested at about 1.8 µM) | actives 0.95% (n = 340,000) | AID 720553, 2013;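 active = maximum activity change below -70%; inconclusive = maximum activity change from -70% to -50%; inactive = maximum activity change above -50%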;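 note: thallium influx rate constant from kinetic fluorescence after stimulation buffer; % is set by controls: 0 for no effect and ±100 for the full control effect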
#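 Steps: virus added to U2OS suspension (4 h, RT, dark); medium with 10% FBS added, cells plated, 37 C overnight; FluxOr/Red40 loading buffer 45 min RT; stimulation buffer, 2 min kinetic read; rate constant normalized.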
# p53 reactivator: qHTS assay for re-activators of p53 using a Luc reporter. AID 504706, 2011. actives 0.063% (n = 320,000). Potency, µM (titrated, usually from 92.2 µM), for the others: top-dose activity change, positive = activation, actives largely listed as activators. H1299 p53-A138V BP100-luciferase reporter, luminescence, 24 h; note: potency is the fitted concentration of half-maximal effect; % of control where 0% means no effect; nearly all actives have a fitted effect of over 45% in size
#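 p53-null H1299 cells stably carrying temperature-sensitive p53-A138V and a BP100-luciferase reporter were pinned with compounds (4-point, 1:5 series) and held 24 hrs at 37 deg C. Luminescence was read 10 min after detection reagent.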
# Active calls of the source: *; i = inactive; ? = inconclusive; / = no result shown; [ ] = another dose, or the depositor's remark. Only some compounds are listed: those with a hit (about 1.4% of all), similar ones and a draw of the others. Unless noted, calls come from the whole dose curve; as a rule, active = well fitted curve in the direction sought with a large enough effect; inconclusive = small, poorly fitted or top-dose-only effect, or another doubt; inactive = no such curve, though single readings can be large; an effect the other way counts as inactive or inconclusive.
SMILES,KCNH2 WT inh,Mm-Cpn inhibitor,uPA surface inh,S-ASM inh,KCNH2 3.1 block,p53 reactivator
Cc1ccc2nc(SCC(=O)N(C)C3CCS(=O)(=O)C3)[nH]c2c1 (stereo not given),0,1%,-14%,0%,-198*,-2%
O=C(NCC1CC1)c1ccc2c3n(nc2c1)-c1ccccc1CO3,-7,-2%,1.4µM*,5%,4,13%
COc1cccc(O)c1CN1CCC(C(=O)Nc2ccc(Oc3cccnc3)cc2)CC1,-3,0%,-26%,-1%,-23,0%
Cc1cc(C)n2ncc(C(=O)NCc3ccccc3)c2n1,-5,0%,0%,1%,-87*,0%
COC(=O)c1cccc(NC(=O)Cc2nc(-c3ccccc3)sc2-c2ccc(C)cc2)c1,25,50µM*,0%,-4%,-1,5%
Cc1cccc(-c2nc(CN3CCCC(C(=O)NC4CCC(C)CC4)C3)c(C)o2)c1 (stereo not given),10,-2%,2%,-2%,-26,-2%
COc1cc2nc(CN(C)Cc3ccc(C(C)(C)C)cc3)[nH]c(=O)c2cc1OC,0,-2%,3.5µM*,-3%,7,7%
O=[N+]([O-])c1cc(CN2CCCC2)ccc1Sc1ccc(Cl)cc1,26,1%,3%,-6%,-92*,5%
CCN(CC1CCCN(CCc2cccc(F)c2)C1)C(=O)c1cc(C)oc1C (stereo not given),41,0%,-8%,6%,-29,14%
CO/N=C/NC(=O)c1ccc([N+](=O)[O-])c(CS(=O)(=O)c2ccc(Cl)cc2)c1,3,2%,-8%,-1%,-4,-4%
O=C(Nc1ccn(CCCN2CCN(Cc3cccc4ccccc34)CC2)c(=O)n1)OCc1ccccc1,-1,/,/,/,?,/
COc1ccc(/C=C/c2c([N+](=O)[O-])c(=O)n(C)c(=O)n2C)c(OC)c1OC,-10,1%,-9%,-3%,7,7%
Cc1cc(C)n(C2CC(=O)N(c3ccc(Cl)c(Cl)c3)C2=O)n1 (stereo not given),0,-2%,-1%,-2%,0,0%
CC(=O)Nc1ccc(NC(=O)c2ccc(-n3c(C)ccc3C)cc2)cc1,-6,0%,-10%,-2%,0,25µM*
CCOc1ccc(NC(=O)CN2CCN(CC(=O)Nc3ccc(F)cc3)CC2)cc1,-92*,-4%,-3%,-2%,-89*,-6%
CCC(=O)Nc1ccc(NC(=O)CSc2nnnn2-c2ccc(OC)cc2)cc1,0,-19%,12%,3%,7,?
CC(=O)/C=C(\C)Nc1ccccc1O,-13,-6%,7.9µM*,2%,-22,?
COc1ccccc1/C=C1/C(=O)N(c2ccc([N+](=O)[O-])cc2)N=C1C,-5,1%,7%,1%,-80*,/
Cc1onc(-c2ccccc2Cl)c1C(=O)N1CCN(c2ccccc2)CC1,17,-2%,-17%,2%,-11,-13%
COc1ccc(NC(=O)COC(=O)COc2cccc(Br)c2)cc1OC,8,1%,-2%,-3%,-1,4%
CCN1CCC(NC(=O)Nc2ccc(F)cc2F)CC1,-4,2%,-3%,5%,-86*,-2%
COc1cccc(CN2CCC(N(CCc3ccccc3)Cc3ccccc3)CC2)c1OC,20,2%,-8%,11%,-91*,16%
Cc1ccc2nc(-c3ccccn3)oc2c1,-2,-4%,-10%,2%,22,4%
Cc1cc(Cl)cc(C)c1OCC(=O)N1CCN(c2ncccn2)CC1,-15,1%,13%,-4%,11,-1%
CCCNC(=O)c1cc(Cl)c(NC(=O)C2=CSCCO2)cc1OC,2,0%,-13%,-2%,21,8%
SMILES,KCNH2 WT inh,Mm-Cpn inhibitor,uPA surface inh,S-ASM inh,KCNH2 3.1 block,p53 reactivator
COc1ccccc1NC1=C(NC(C)=O)C(=O)c2ccccc2C1=O,1,-23%,13µM*,1%,-1,-6%
CC1(C)Cc2c(cnn2-c2cccc(F)c2)C(NC(=O)c2csnn2)C1 (stereo not given),-74*,-2%,-3%,-2%,?,-11%
NC(=S)NNc1cccc(Cl)c1,-3,-1%,-3%,0%,-82*,-4%
COc1cc(-c2noc(C)c2-c2ccc(N(C)C)nc2)cc(OC)c1OC,3,-2%,-73%,1%,12,10%
O=C(COC(=O)/C=C/c1ccco1)Nc1ccccc1,-1,4%,0%,-1%,-16,4%
O=C(CC1C(=O)Nc2ccccc2N1CC(=O)N1CCCC1)Nc1ccc(Br)cc1 (stereo not given),13,-2%,?,2%,13,-12%
CC(C)C[C@H](NC(=O)c1nc[nH]c1C(=O)NCC(=O)OCc1ccccc1)C(=O)OCc1ccccc1,-121*,-3%,?,-11%,-3,4%
Cc1c(-c2ccccc2)sc2nc[nH]c(=S)c12,-116*,-30%,-4%,3%,-82*,-1%
CCCN(C(=O)c1cccs1)c1c(N)n(Cc2ccccc2)c(=O)[nH]c1=O,-5,-1%,-9%,2%,3,1%
Cc1ccc(Nc2nc(N)c3ccccc3n2)cc1Cl,8,1%,7.9µM*,-2%,-2,?
O=C(CNC(=S)N(CCCN1CCOCC1)Cc1cccs1)NCCCN1CCOCC1,19,1%,-2%,4%,15,0%
Cc1ccc(-c2nc3ccc(Br)cn3c2CC(C)(C)C)cc1,0,/,/,/,-29,/
COc1ccc(F)cc1S(=O)(=O)Nc1cc2c3c(c1)CCC(=O)N3CCC2,-1,-3%,-8%,-3%,9,-5%
Cc1cccc2c1-c1sc(C(=O)NCCCN3CCC(C)CC3)cc1CO2,11,-6%,?,i,-75*,-4%
CSc1ccc(/C=N/NC(=O)CN2CCN(Cc3ccccc3Cl)CC2)cc1,29,2%,2%,1%,-82*,-7%
COc1cc(CNCCO)ccc1OCCc1ccccc1,7,0%,-1%,-3%,-12,16%
COc1ccc(CN2CC(C(N)=O)Oc3ccccc32)cc1F (stereo not given),2,-3%,-3%,-4%,1,-10%
Cc1[nH]c2ccc(C(=O)NCCN3CCOCC3)cc2c1C,-1,5%,-8%,5%,-100*,2%
